Bioassay records as filed in PubChem.
CSC inhib: cancer stem cell viability inhibitors, primary screen, luminescence. cancer stem cell-like cells viability. inhibition, % at 7.5 µM. 1.1% of 300,000 active; in the data active = inhibition above about 75%; tested in HMLE shEcad cells
697 NFkB inh: inhibitors of PMA/ionomycin-induced NF-kB reporter, 697 cells, primary screen, B-cell NF-kB inhibitor project, cell-based, luminescence, uHTS. 697 B-cell NF-kB luciferase reporter, 16 h. inhibition, % at 4 µM. 0.33% of 330,000 active; in the data active = inhibition above about 35%
Jurkat NFkB inh: inhibitors of induced NF-kB luciferase reporter, primary screen, TCR NF-kB activation inhibitor project, cell-based, luminescence, uHTS. Jurkat, PMA/ionomycin-induced NF-kB luciferase reporter. inhibition, % at 4 µM. 0.53% of 330,000 active. AID 435003, 2010; in the data active = inhibition above about 50%
aSyn UTR inh: MLPCN primary screen, SNCA 5' untranslated region; alpha-synuclein 5'UTR reporter, inhibitor activity; inhibition, % (tested at 7.5 µM); 0.82% of 300,000 active; AID 1813, 2009; in the data active = inhibition above about 60%;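 also: H4 neuroglioblastoma cells stably carrying SNCA 5'UTR luciferase fusion; 0% = DMSO wells and 100% = positive control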
Gli-Sufu block: Gli-Sufu pathway antagonists, primary screen, luciferase luminescence, Sufu-KO-LIGHT cells, uHTS; Sufu-KO-LIGHT fibroblasts, Gli luciferase reporter luminescence; inhibition, % at 5 µM; 0.74% of 340,000 active;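 active = inhibition above about 55%, limit read from the data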;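 also: 0% = DMSO-treated cells and 100% = wells with medium but no cells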
Mdm2 MdmX PPI: inhibitors of human Mdm2-MdmX association, primary screen, cell-based, luminescence, split luciferase, SaOS-2, uHTS; Protein Mdm4 (Homo sapiens) + E3 ubiquitin-protein ligase Mdm2 (Homo sapiens), …; SaOS-2 split-luciferase Mdm2/MdmX complementation; inhibition, % at 8 µM; 3% of 330,000 active; AID 485346, 2010;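 active = inhibition of at least 50% at 8 µM in the primary screen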
Target sequence (O15151 whole entry, looked up): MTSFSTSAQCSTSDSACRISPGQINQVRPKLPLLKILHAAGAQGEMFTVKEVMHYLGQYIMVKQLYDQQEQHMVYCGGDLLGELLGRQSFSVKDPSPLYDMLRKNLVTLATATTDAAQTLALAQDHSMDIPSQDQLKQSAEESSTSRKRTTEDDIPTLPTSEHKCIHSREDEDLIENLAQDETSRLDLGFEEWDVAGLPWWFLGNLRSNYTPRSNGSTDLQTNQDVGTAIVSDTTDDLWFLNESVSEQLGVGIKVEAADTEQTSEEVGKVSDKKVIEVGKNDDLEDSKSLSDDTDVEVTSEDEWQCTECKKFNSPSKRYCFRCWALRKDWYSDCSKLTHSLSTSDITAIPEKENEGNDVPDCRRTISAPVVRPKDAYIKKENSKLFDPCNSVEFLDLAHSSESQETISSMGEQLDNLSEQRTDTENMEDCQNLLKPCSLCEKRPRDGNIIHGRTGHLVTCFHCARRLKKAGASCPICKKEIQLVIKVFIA
Target sequence (Q00987 whole entry, looked up): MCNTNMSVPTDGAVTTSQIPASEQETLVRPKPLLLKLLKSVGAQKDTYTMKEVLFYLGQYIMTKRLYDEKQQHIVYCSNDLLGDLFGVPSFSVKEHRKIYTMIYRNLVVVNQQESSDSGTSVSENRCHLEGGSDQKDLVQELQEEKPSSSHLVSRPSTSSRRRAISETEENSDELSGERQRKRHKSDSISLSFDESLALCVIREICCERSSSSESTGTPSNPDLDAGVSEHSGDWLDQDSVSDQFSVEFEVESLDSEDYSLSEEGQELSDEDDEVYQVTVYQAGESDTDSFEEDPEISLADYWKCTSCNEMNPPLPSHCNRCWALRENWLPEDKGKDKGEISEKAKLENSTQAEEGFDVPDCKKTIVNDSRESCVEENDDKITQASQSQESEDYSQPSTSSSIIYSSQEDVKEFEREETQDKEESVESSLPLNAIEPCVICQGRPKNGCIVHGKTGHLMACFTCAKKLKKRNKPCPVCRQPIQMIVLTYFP
Jurkat NFkB conf: PMA/ionomycin-induced NF-kB reporter inhibitors, Jurkat retest, confirmation, T-cell NF-kB inhibitor project, cell-based, luminescence, single concentration; shares compounds with Jurkat NFkB inh; Jurkat NF-kB luciferase, 16 h; inhibition, % at 4 µM; 27% of 2,700 active; AID 435020, 2010;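 active = inhibition reaching about 45% at 4 µM in either replicate, limit read from the data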;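 also: plate controls were PMA/ionomycin stimulated DMSO wells for no effect and unstimulated DMSO wells for full effect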
* = called active by the depositor; · = no result shown. An excerpt weighted towards active compounds, which were near 4.5% of everything screened.

SMILES	CSC inhib	697 NFkB inh	Jurkat NFkB inh	aSyn UTR inh	Gli-Sufu block	Mdm2 MdmX PPI	Jurkat NFkB conf
O=C1ON=C(c2ccccc2)/C1=C/c1ccc(O)c(O)c1	5	-56	16	-24	42	11	·
O=C(CNc1n[nH]c(=O)[nH]c1=O)N/N=C/C=C/c1ccccc1	-3	19	16	-8	1	0	·
O=C(Nc1ccc2c(c1)OCO2)Nc1ccc2c(c1)OCO2	0	-113	-104	-129	-80	-102	·
Cc1ccc(NC(=O)c2ccc(C)cc2)cc1	-6	-191	-156	-6	-114	-136	-78
O=C(COC(=O)c1ccccc1O)NC(=O)NCc1ccccc1	·	-13	-9	·	-12	-3	·
COc1ccccc1NC(=O)c1ccc(-c2ccc(Br)cc2)o1	55	-45	57*	-20	-11	38	10
CC(C)NC(=O)c1cnc(N2CCN(c3ccccn3)CC2)c2ccccc12	4	-14	2	4	5	-5	·
CC/C=C\[C@H](O)[C@H](O)C1=C(C)C(=O)[C@]2(O1)C(=O)N[C@@](OC)(C(=O)c1ccccc1)C2O (stereo partly drawn)	5	-3	0	-8	-4	36	·
CCOc1cc(C#N)c(NC(=O)c2cccnc2)cc1OCC	35	-32	62*	41	-1	44	52*
CCn1nc(C(=O)NCc2nnc3ccccn23)c2ccccc2c1=O	·	21	-4	·	-6	8	·
COc1ccc(CNC(=O)CN(c2ccccc2)S(=O)(=O)c2ccccc2[N+](=O)[O-])cc1	18	6	20	-6	4	4	·
CC1=Nc2cc(C(=O)NCc3ccco3)ccc2Sc2ccc(C)cc21	·	7	51*	101*	30	49	18
O=C(COC(=O)c1ccc([N+](=O)[O-])s1)Nc1ncc(C(F)(F)F)cc1Cl	-18	23	5	-13	5	30	·
CCOc1ccc(C(C(=O)NCC2CCCO2)N(Cc2cccnc2)C(=O)c2snc(C(N)=O)c2N)cc1 (stereo not drawn)	·	-4	-8	2	16	14	·
C[C@H]1CN([C@@H](C)CO)C(=O)c2cccc(NC(=O)Nc3ccc(C(F)(F)F)cc3)c2O[C@@H]1CN(C)S(=O)(=O)c1ccccc1	·	-3	-9	·	22	38	·
Cc1cc(C(=O)Nc2c(C)nn(Cc3c(Cl)cccc3Cl)c2C)no1	13	-98	-29	49	-6	24	·
Oc1ccccc1C=NC(c1ccccc1)C(O)c1ccccc1 (stereo not drawn)	-12	-11	-5	-18	1	-3	·
Cc1ccc(C(=O)OCc2nnc(-c3ccc(Br)cc3)o2)cc1	1	25	-4	4	-17	17	·
Cc1cc(NC(=O)CSc2nnc(-c3ccccc3F)n2N)no1	-13	-2	1	·	-7	-10	·
CC(=O)OC[C@H]1O[C@H](C/C=N/OC[C@@H](O)[C@H]2O[C@@H]3OC(C)(C)O[C@@H]3[C@H]2O)C=C[C@@H]1OC(C)=O	5	11	10	13	·	13	·
Cc1[nH]c2ccc(C(=O)N3CCCC3)cc2c1C	3	-27	-3	-39	-10	-19	·
NC(=O)CC(NC(=O)Cc1ccc(Br)cc1)c1ccc(NCC2CC2)c([N+](=O)[O-])c1 (stereo not drawn)	-1	8	51*	17	15	14	24
Cc1ccc2c(c1)-n1c(nc3ccc(C)cc3c1=O)C(Cc1ccc(O)cc1)NC2=O (stereo not drawn)	-11	-2	-6	·	·	11	·
Cc1ccc(OCCCNCCO)c(Br)c1	-9	-8	81*	9	-1	26	35
COCCn1c(=O)[nH]c2cc(C(=O)N3CCN(c4cccc(C)c4C)CC3)ccc2c1=O	4	5	11	31	-16	14	·
SMILES	CSC inhib	697 NFkB inh	Jurkat NFkB inh	aSyn UTR inh	Gli-Sufu block	Mdm2 MdmX PPI	Jurkat NFkB conf
O=C(CN1CCN(c2ccccc2O)CC1)Nc1ccccc1C(=O)NCCc1ccccc1	4	-35	-4	·	-27	5	·
Cc1ccsc1/C=N/NC(=O)Cn1cnc2ccccc21	3	-2	1	-4	4	17	·
S=C(c1ccc(-c2ccc(Cl)cc2)o1)N1CCCCC1	62	-181	-171	-150	-96	-229	-102
N#CCCN(Cc1ccccc1)C(=O)Nc1ccc(F)cc1	-11	-5	18	5	-9	11	·
CN1CCN(c2ccccc2NC(=O)c2ccc(-c3ccc(Br)cc3)o2)CC1	61	-88	50*	-37	23	48	12
CC1(C(=O)NCc2ccc(Cl)c(Cl)c2)Oc2ccccc2NC1=O (stereo not drawn)	-19	-11	-13	3	8	8	·
O=C(NCc1ccc2c(c1)OCO2)c1cc([N+](=O)[O-])ccc1N1CCCCC1	54	-54	65*	28	28	42	30
COc1cccc(CNC(=O)C(C)n2ccc3cc(S(=O)(=O)N4CCCCCC4)ccc32)c1 (stereo not drawn)	4	2	-7	18	34	26	·
CCc1ccccc1N(C)S(=O)(=O)c1ccc(-c2cc(C)no2)s1	61	-69	55*	-2	37	45	28
COc1cccc(/C=N/NC(=O)c2cccc3ccccc23)c1OC	-16	-1	-1	-3	6	17	·
Nc1cc([N+](=O)[O-])cc2oc(-c3ccccc3)cc12	10	-60	-46	-59	-24	-31	·
COc1cc(CNCc2cc(OC)c(OC)c(OC)c2)cc(OC)c1	-5	-9	10	-10	25	18	·
CCC(C(=O)Nc1cc(Cl)ccc1OC)c1ccccc1 (stereo not drawn)	-1	14	10	-5	-12	20	·
CCN1C(=O)[C@H]2[C@@H](c3ccc(-c4ccccc4)cc3)N[C@@](Cc3ccccc3)(C(=O)OC)[C@H]2C1=O	9	7	14	31	-2	17	·
COc1ccc(OC)c(Nc2nc3ccc(C)cc3n3cnnc23)c1	12	12	-8	8	10	47	·
COc1ccc(C(=O)Nc2ccc(Cl)cc2C(=O)NCc2ccco2)cc1	45	-42	52*	-28	4	30	4
COc1ccccc1NC(C)C(=O)N/N=C/c1ccccc1OCc1cccc(Br)c1 (stereo not drawn)	29	1	-19	-29	4	28	·
Cc1cc(C)c(C2=NOC3C4CCC(C4)C23)c(C)c1 (stereo not drawn)	-2	-14	4	-4	4	-20	·
COCc1cccc(C(=O)NC(c2ccccc2)c2ccccc2)c1	-27	25	0	0	16	9	·
CCCCC[C@H](O)/C=C/C1C(=O)C=C[C@H]1C/C=C\CCCC(=O)OC (stereo partly drawn)	·	·	·	·	0	·	·
